Compounds with a hit are over-represented: about 0.046% of the library has one in this group of screens.
USP2a block – blocks human ubiquitin-specific protease USP2a | USP2 core, Ub-CHOP2 coupled fluorogenic reporter, 485/531 | Potency, µM (highest dose often 38.3 µM), for the others: at the highest dose activity change, negative = inhibition, usual class: inhibitors | O75604 | AID 463254 | 330,000 compounds, 0.01% hits;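 further: plate controls were DMSO wells for no effect and full inhibition by NEM control for full effect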
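Cell-free coupled assay: 10nM USP2 core preincubated 30min RT with compound in Tris-HCl pH 8.0/CaCl2/CHAPS buffer, then 25nM Ub-CHOP2 and 25nM reporter substrate; fluorescence (Ex 485/Em 531) read after 60min RT, normalized to NEM inhibition, concentration-response curves fitted.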
RGS4 inh – blocks human RGS4-accelerated GTP hydrolysis. P49798. Transcreener GDP fluorescence polarization, RGS4-accelerated GTP hydrolysis. Potency, µM (doses to about 114 µM), without a hit: at the highest dose activity change, negative = inhibition, most hits filed as inhibitors. 390,000 compounds, 0.039% hits; further: on the % scale 0 is the no-effect control and ±100 the full control effect; nearly all actives have a fitted effect of over 75% in size
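MLSMR compounds (23 nl, pin-transferred) preincubated 10 min at room temperature with a 500nM (2x) first reagent, then RGS4 at 900nM (2x) plus Transcreener GDP mix added; fluorescence polarization (620/688 nm) read before and after 90 min at 30 °C.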
Eya2 inh – blocks the phosphatase activity of human Eya2; O00167; recombinant Eya2, OMFP fluorescence dephosphorylation (OMFP is methylfluorescein phosphate); Potency, µM (highest dose often 76.9 µM), without a hit: at the top dose activity, negative = inhibition, hits mostly inhibitors; 330,000 compounds, 0.006% hits; further: on the % scale 0 is the no-effect control and ±100 the full control effect
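Eya2 (0.2 uM) preincubated 10 min at ambient with compound, then OMFP substrate added at 50 uM; 10 min reaction in 50 mM HEPES pH 7.5, 50 mM NaCl, 5 uM MgCl2, 0.05% BSA, 1 mM DTT. Fluorescence read at Ex 485/Em 525 nm.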
PTAP TSG101 blk – blocks PTAP/TSG101 interaction to inhibit HIV-1 budding | Fluorescence polarization, FITC-PTAP peptide / Tsg101 binding | Potency, µM (titrated, usually from 115 µM), inactives show top-dose activity change, negative = inhibition, hits mostly inhibitors | 340,000 tested, under 10 active | AID 493005; active means well fitted inhibition curve with a large enough effect in the main read-out, with a control signal flat, not every such curve was filed as active; inconclusive means small, poorly fitted or top-dose-only effect, or effect the other way, or a change in a side signal; inactive means no such curve, though single readings can be large or run the other way; further: % of control where 0% means no effect
Target sequence (Q99816 whole entry, looked up): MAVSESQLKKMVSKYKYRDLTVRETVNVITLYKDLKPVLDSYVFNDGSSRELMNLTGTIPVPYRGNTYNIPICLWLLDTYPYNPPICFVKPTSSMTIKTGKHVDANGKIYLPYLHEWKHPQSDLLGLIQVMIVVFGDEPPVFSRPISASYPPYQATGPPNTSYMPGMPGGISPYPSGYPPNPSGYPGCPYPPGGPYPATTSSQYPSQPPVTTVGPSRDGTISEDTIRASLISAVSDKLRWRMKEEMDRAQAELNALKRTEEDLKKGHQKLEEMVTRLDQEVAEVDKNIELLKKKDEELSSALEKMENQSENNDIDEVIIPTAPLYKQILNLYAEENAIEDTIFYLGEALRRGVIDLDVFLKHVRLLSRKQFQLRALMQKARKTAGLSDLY
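Compounds were pin-transferred onto Tsg101 binding domain (10 uM final) in HEPES pH 7.5 buffer, then FITC-PTAP peptide was added at 50 nM final. After 20 min at RT, polarization reported peptide displacement across a qHTS concentration series.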
* marks the source's active call; other numbers are inactive results; i = inactive; ? = inconclusive; · = no result shown; ! = repeats disagree. Unless noted, the call rests on the fitted dose curve; in most records, active means well fitted curve in the direction sought with a large enough effect; inconclusive means small, poorly fitted or top-dose-only effect, or another doubt; inactive means no such curve, though single readings can be large; an effect the other way counts as inactive or inconclusive. Potency means the concentration at half of the fitted maximal effect.

SMILES	USP2a block	RGS4 inh	Eya2 inh	PTAP TSG101 blk
CN(C)C(=O)/N=N/C(=O)N(C)C	·	3µM*	-1%	·
C[C@@](N)(C(=O)O)[C@@H]1C[C@@H]1C(=O)O	·	24µM*	·	·
Cc1ccc(S(=O)(=O)N(C)CCN(C)c2nc(-c3cccs3)nc3ccccc23)cc1	·	2%	·	·
CCC1Sc2ccccc2N(CC(=O)NCc2ccc(C)cc2)C1=O (stereo not given)	·	7%	·	·
CSc1nc(SCCO)c2sc3nc(-c4ccco4)c4c(c3c2n1)CC(C)(C)OC4	10µM*	-51%	-24%	-2%
CSC1=NSC2=NC(=O)/C(=C\c3coc4ccccc4c3=O)C(=N)N12	?	?	?	35µM*
COc1ccc(C2CC(=O)N3CN(c4ccccc4F)CSC3=C2C#N)cc1OC (stereo not given)	4.5µM*	?	-1%	-1%
CCN(CC)CCCC(C)Nc1c2ccc(Cl)cc2nc2ccc(OC)cc12 (stereo not given)	?	21µM*	10%	·
c1ccc2cc(C3=NCCN3)ncc2c1	·	i	·	·
O=C(CNC(=O)c1ccccc1)OCC(=O)c1ccc2ccccc2c1	·	1%	·	·
Cc1[nH]c(=S)[nH]c(=O)c1Cc1c(O)ccc2ccccc12	·	-42%	·	-2%
O=S(=O)(c1cccc(Cl)c1)N1CCN(c2nc(-c3cccs3)nc3ccccc23)CC1	·	-7%	·	·
Nc1nc2[nH]c(=S)[nH]c2c(=O)[nH]1	·	-34%	·	·
CC(=O)/C=C1\C(=O)N(C)c2ccccc21	·	19µM*	0%	·
CCc1nn(CC(=O)NCCCOC)c(=O)c2cc3occc3n12	·	-5%	·	·
